Data on 20 molecules can be found in PubChem BioAssay (NCATS).

The target in test [1] is Calcium and integrin-binding protein 1 (Homo sapiens) (UniProt Q99828). The experiment in a line: Primary qHTS for Identification of Calcium Integrin Binding Protein 1 (CIB1) Competitor (AID 1508620).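 Note: GST tagged CIB1 binding a fluorescein labelled alphaIIb integrin peptide tracer; top concentration of the series differs between compounds.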 In a few lines: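 CIB1-GST (1 uM final) and compound incubated 15 min at room temperature before adding FITC-alphaIIb peptide tracer (100 nM final). Competition for binding read by fluorescence polarization (ex 480, em 540) after another 15 min at room temperature.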
Sequence of Calcium and integrin-binding protein 1 (Homo sapiens) (Q99828 whole entry, looked up): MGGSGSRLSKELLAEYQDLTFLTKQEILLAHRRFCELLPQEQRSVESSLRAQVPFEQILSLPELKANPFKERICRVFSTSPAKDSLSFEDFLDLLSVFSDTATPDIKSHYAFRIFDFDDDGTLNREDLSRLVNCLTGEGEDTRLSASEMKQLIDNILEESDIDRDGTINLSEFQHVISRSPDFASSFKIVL

Test [2] in a line: Primary qHTS for small molecule stabilizers of the endoplasmic reticulum resident proteome: Secreted ER Calcium Modulated Protein (SERCaMP) assay (AID 1508630). Note: potency is the fitted concentration of half-maximal effect. In a few lines: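 GLuc-SERCaMP-expressing SH-SY5Y cells, pretreated 16 h with compound, are challenged with thapsigargin to empty ER calcium stores; after 4 h, coelenterazine is added directly to the medium and luminescence is imaged.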

Test [3] addresses Cytochrome P450 2D6 (Homo sapiens) (UniProt P10635). The experiment in a line: Cytochrome P450 family 2 subfamily D member 6 (CYP2D6) small molecule antagonists: luciferase biochemical (cell-free) qHTS assay (AID 1645840; active = well fitted curve in the direction sought with a large enough effect in the repeat runs; an effect the other way counts as inactive or inconclusive; note: nearly all actives have a fitted effect of over 55% in size; note: potency is the fitted concentration of half-maximal effect). In a few lines: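 P450-Glo luminescent screen: recombinant CYP2D6 enzyme–proluciferin substrate mix preincubated with compound 10 min at room temperature, then NADPH regeneration added for 1 h at room temperature. Detection reagent added for 20 min; luciferin light read as relative luminescence units.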

Test [4] in a line: Primary qHTS for inhibitors of nuclear receptor binding SET domain protein 2 (NSD2) in an isogenic RCH-ACV NSD2 p.E1099K mutant (9B) (AID 1645876). Note: nearly all actives have a fitted effect of over 70% in size. Note: potency is the fitted concentration of half-maximal effect.
A short description of test [5]: Primary qHTS for inhibitors of nuclear receptor binding SET domain protein 2 (NSD2) in an RCH-ACV wild type WT cells (2C) (AID 1645877). Note: nearly all actives have a fitted effect of over 70% in size. Note: potency is the fitted concentration of half-maximal effect.
Test [6] concerns the target Cytochrome P450 2C9 (Homo sapiens) (UniProt P11712). As to the kind of experiment: Cytochrome P450 family 2 subfamily C member 9 (CYP2C9) small molecule antagonists: luciferase biochemical (cell-free) qHTS assay (AID 1645842; active = well fitted curve in the direction sought with a large enough effect in the repeat runs; an effect the other way counts as inactive or inconclusive; note: nearly all actives have a fitted effect of over 55% in size; note: potency is the fitted concentration of half-maximal effect). In a few lines:
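Luminescence, after 20 min with luciferin detection reagent, reflected CYP2C9 turnover during a 1 h NADPH-driven reaction at 37C. Enzyme-substrate mix contained 0.4% bovine serum albumin and was preincubated with compound 10 min at room temperature.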

Where “and” joins values, the source holds several entries; their conditions need not be identical. Equal values may be shown once. Results filed as inconclusive are left out. Where a structure was tested more than once in an assay, its records may differ in their call. Calls of active or inactive are those of the source. Unless noted, calls come from the whole dose curve; as a rule, active = well fitted curve in the direction sought with a large enough effect; inconclusive = small, poorly fitted or top-dose-only effect, or another doubt; inactive = no such curve, though single readings can be large; an effect the other way counts as inactive or inconclusive.

Sequence of Cytochrome P450 2C9 (Homo sapiens) (P11712 whole entry, looked up): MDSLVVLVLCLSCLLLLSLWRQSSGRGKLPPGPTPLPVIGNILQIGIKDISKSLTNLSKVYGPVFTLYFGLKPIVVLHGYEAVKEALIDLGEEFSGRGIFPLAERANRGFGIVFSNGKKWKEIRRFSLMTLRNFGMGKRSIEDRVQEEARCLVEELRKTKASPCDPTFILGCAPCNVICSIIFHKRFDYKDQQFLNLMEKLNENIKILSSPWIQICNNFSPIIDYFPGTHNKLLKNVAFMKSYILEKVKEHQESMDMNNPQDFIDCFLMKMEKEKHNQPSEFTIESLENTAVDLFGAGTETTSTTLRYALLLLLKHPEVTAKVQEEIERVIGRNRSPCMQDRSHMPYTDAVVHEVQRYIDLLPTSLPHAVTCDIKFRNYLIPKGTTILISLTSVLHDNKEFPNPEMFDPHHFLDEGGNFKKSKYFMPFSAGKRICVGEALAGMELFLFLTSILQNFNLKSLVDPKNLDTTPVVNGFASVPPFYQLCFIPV
Sequence of Cytochrome P450 2D6 (Homo sapiens) (P10635 whole entry, looked up): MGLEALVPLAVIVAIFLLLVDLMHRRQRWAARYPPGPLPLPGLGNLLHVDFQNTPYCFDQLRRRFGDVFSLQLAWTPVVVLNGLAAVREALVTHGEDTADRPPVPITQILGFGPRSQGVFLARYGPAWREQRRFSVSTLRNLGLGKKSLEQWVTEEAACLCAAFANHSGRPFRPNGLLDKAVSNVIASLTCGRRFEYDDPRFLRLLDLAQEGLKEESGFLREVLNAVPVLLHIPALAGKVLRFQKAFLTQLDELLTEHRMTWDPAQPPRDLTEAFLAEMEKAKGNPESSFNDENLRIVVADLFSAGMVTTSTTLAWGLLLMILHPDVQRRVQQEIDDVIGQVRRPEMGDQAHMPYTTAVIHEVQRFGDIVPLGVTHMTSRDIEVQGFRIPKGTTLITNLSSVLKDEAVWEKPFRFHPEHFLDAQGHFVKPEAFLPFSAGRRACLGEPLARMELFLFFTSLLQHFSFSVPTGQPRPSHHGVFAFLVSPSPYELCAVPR

`CC(C)(O)c1cc2nc(-c3cnc(N)nc3)nc(N3CCOCC3)c2s1`: the outcome in test [1] was inactive. Also, the Potency entry in test [2] and in test [3] was “inactive” each time. For the same molecule, the Potency in test [4] and in test [5] was 0.372 µM (active) throughout.

For the molecule `Nc1nc(NCCNc2ncc(-n3ccnc3)c(-c3ccc(Cl)cc3Cl)n2)ccc1[N+](=O)[O-]`, the outcome in test [1] was inactive. In test [2], the Potency result was “inactive”. The Potency was 1.69 µM (active) in test [3]; 0.134 µM (active) in test [6]; 5.15 µM (active) and inactive in test [4]; 4.59 µM (active) and inactive in test [5].

Consider `Cc1cnc(Nc2ccc(F)cc2Cl)nc1-c1c[nH]c(C(=O)N[C@H](CO)c2cccc(Cl)c2)c1`, for which the outcome in test [1] was inactive. For the same molecule, the Potency result in test [2] is “inactive”. Further, the Potency in test [3] is 8.49 µM (active); in test [6] it was 3.38 µM (active); in test [4], 2.9 µM (active) and 18.6 µM (active); in test [5], 3.65 µM (active) and 14.8 µM (active).

As for `O=C(Nc1cn[nH]c1-c1nc2ccc(CN3CCOCC3)cc2[nH]1)NC1CC1`, the result in test [1] was inactive. Further, the Potency result in test [2], in test [3] and in test [6] was “inactive” in each case. Also, the Potency in test [4] was 325 nM (active) and 366 nM (active) and 166 nM (active); in test [5], 64.9 nM (active) and 58 nM (active) and 59 nM (active).

As to `Clc1cccc(-c2nnnn2Cc2cccnc2)c1Cl`, the outcome in test [1] was inactive. The Potency result in test [2], in test [3], in test [4] and in test [5] was “inactive” throughout.

For the molecule `COc1ccc2c(c1)CC[C@@H](CN(C)CC(=O)O)[C@H]2c1ccccc1`, the result in test [1] was inactive. Further, the Potency result in test [2], in test [3], in test [6], in test [4] and in test [5] was “inactive” in each case.

As for `COc1cccc(Nc2c(C(N)=O)cnc3c(C)cc(S(=O)(=O)c4cccc(C(=O)N(C)C)c4)cc23)c1`, the outcome in test [1] was inactive. Further, the Potency result in test [2] is “inactive”. Also, in test [6], the Potency was 0.849 µM (active).

On to `C=CCn1c(=O)c2cnc(Nc3ccc(N4CCN(C)CC4)cc3)nc2n1-c1cccc(C(C)(C)O)n1`, for which, in test [1], the outcome was inactive. The Potency entry in test [2] and in test [3] was “inactive” throughout. The Potency in test [4] was 290 nM (active) and 372 nM (active); in test [5] it was 230 nM (active) and 468 nM (active).

As for `CNC(=O)c1c(F)cccc1Nc1nc(Nc2cc3c(cc2OC)CCN3C(=O)CN(C)C)nc2[nH]ccc12`, the outcome in test [1] was inactive. Moreover, the Potency result in test [2] and in test [3] was “inactive” in each case. The Potency was 0.425 µM (active) in test [6]; 5.15 µM (active) and 7.42 µM (active) in test [4]; 3.25 µM (active) and 5.9 µM (active) in test [5].

Take `CN1CCC(CNc2ccc3ncc(-c4cccc(OC(F)(F)F)c4)n3n2)CC1`: the outcome in test [1] was inactive. Moreover, in test [2], the Potency entry was “inactive”. The Potency in test [3] is 2.39 µM (active); in test [4] it was 2.58 µM (active) and 4.68 µM (active); in test [5], 2.05 µM (active) and 3.32 µM (active).

Regarding `CCn1cc(-c2ccnc3[nH]c(-c4cccc(CN(C)C)c4)cc23)c(-c2ccc(NC(=O)N(C)C)cc2)n1`, the result in test [1] was inactive. The Potency entry in test [2] was “inactive”. The Potency in test [3] was 19 µM (active); in test [6] it was 21.3 µM (active); in test [4], 112 nM (active) and 1.86 µM (active); in test [5], 36.6 nM (active) and 37.2 nM (active).

Take `O=C(Cc1ccc(-c2ccc(OCCN3CCOCC3)cc2)cn1)NCc1ccccc1`: the result in test [1] was inactive. Also, the Potency result in test [2] and in test [3] was “inactive” each time. Moreover, the Potency in test [4] is 459 nM (active) and 105 nM (active); in test [5] it was 258 nM (active) and 105 nM (active).

In the case of `COc1cc2nccc(Oc3ccc(NC(=O)C4(C(=O)Nc5ccc(F)cc5)CC4)cc3)c2cc1OC`, the outcome in test [1] was inactive. The Potency entry in test [2] and in test [3] was “inactive” each time. For the same molecule, the Potency is 2.68 µM (active) in test [6]; 3.65 µM (active) and 5.25 µM (active) in test [4]; 4.09 µM (active) and 4.68 µM (active) in test [5].

Turning to `NCC(=O)Nc1ccc(-n2nc(C(F)(F)F)cc2-c2ccc3c(ccc4ccccc43)c2)cc1`, the result in test [1] was inactive. Moreover, in test [2], the Potency entry was “inactive”. Further, the Potency was 15.1 µM (active) in test [3]; 4.77 µM (active) in test [6]; 1.15 µM (active) and 1.48 µM (active) in test [4]; 4.09 µM (active) and 2.09 µM (active) in test [5].

Turning to `Cc1ccc(C(=O)Nc2ccc(CN3CCN(C)CC3)c(C(F)(F)F)c2)cc1C#Cc1cnc2cccnn12`, in test [1], the result was inactive. The Potency entry in test [2] is “inactive”. Also, the Potency in test [3] is 16.9 µM (active); in test [6], 12 µM (active); in test [4] it was 29 nM (active) and 186 nM (active); in test [5] it was 91.6 nM (active) and 209 nM (active).

As for `CC(=O)c1c(C)c2cnc(Nc3ccc(N4CCNCC4)cn3)nc2n(C2CCCC2)c1=O`, in test [1], the result was inactive. Further, the Potency in test [2] was 5.95 µM (active); in test [4], 1.48 µM (active); in test [5], 1.32 µM (active). Besides, the Potency entry in test [3] and in test [6] was “inactive” in each case.

Turning to `COc1cccc2c(NCc3ccccc3)nc(-n3c(N)nc4ccccc43)nc12`, in test [1], the outcome was inactive. Further, in test [2], the Potency result is “inactive”. Also, the Potency is 1.9 µM (active) in test [3], 6.74 µM (active) in test [6], 8.33 µM (active) in test [4] and 8.33 µM (active) in test [5].

With `Cc1cc(CN2CCN(c3c(Br)cnc4nc(-c5ccc(N6CCN(C)CC6)cc5)[nH]c34)CC2)no1`, the outcome in test [1] was inactive. For the same molecule, the Potency entry in test [2] was “inactive”. For the same molecule, the Potency was 9.52 µM (active) in test [6]; 205 nM (active) and 468 nM (active) in test [4]; 145 nM (active) and 296 nM (active) in test [5].

Consider `CC(C)Nc1cc(C(F)(F)F)cc2nc(NC(=O)c3cccnc3)nn12`, for which the outcome in test [1] was inactive. Moreover, the Potency result in test [2], in test [3], in test [4] and in test [5] was “inactive” each time.

With `NC(=O)c1c(OCc2c(F)cc(Br)cc2F)nsc1NC(=O)NCCCCN1CCCC1`, the outcome in test [1] was inactive. Also, the Potency result in test [2] was “inactive”. For the same molecule, the Potency in test [3] was 10.7 µM (active); in test [6] it was 16.9 µM (active); in test [4] it was 10.5 µM (active); in test [5], 7.42 µM (active).
